The record followed here is PubChem BioAssay AID1835 (Johns Hopkins Ion Channel Center, 2009).

Screen size: about 2,400 compounds; about 750 (31%) were called active. Some of the results follow. Values without a mark were called inactive.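 The calls were made as follows: active = median signal gain over dofetilide-blocked control wells reaching their mean plus 3 SD, so readout 1 at least 0; inactive = the rest.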

The target of the experiment is Voltage-gated inwardly rectifying potassium channel KCNH2 (Homo sapiens) (UniProt Q12809). Put plainly: hERG protection against dofetilide inhibition, confirmation, cell-based, thallium flux, duplicate retest, dofetilide IC70 (AID 1835). Particulars: hERG cell line, FluxOR thallium flux, dofetilide-blocked; at 10 µM; active compounds read high.
Chain of Voltage-gated inwardly rectifying potassium channel KCNH2 (Homo sapiens) (Q12809 whole entry, looked up): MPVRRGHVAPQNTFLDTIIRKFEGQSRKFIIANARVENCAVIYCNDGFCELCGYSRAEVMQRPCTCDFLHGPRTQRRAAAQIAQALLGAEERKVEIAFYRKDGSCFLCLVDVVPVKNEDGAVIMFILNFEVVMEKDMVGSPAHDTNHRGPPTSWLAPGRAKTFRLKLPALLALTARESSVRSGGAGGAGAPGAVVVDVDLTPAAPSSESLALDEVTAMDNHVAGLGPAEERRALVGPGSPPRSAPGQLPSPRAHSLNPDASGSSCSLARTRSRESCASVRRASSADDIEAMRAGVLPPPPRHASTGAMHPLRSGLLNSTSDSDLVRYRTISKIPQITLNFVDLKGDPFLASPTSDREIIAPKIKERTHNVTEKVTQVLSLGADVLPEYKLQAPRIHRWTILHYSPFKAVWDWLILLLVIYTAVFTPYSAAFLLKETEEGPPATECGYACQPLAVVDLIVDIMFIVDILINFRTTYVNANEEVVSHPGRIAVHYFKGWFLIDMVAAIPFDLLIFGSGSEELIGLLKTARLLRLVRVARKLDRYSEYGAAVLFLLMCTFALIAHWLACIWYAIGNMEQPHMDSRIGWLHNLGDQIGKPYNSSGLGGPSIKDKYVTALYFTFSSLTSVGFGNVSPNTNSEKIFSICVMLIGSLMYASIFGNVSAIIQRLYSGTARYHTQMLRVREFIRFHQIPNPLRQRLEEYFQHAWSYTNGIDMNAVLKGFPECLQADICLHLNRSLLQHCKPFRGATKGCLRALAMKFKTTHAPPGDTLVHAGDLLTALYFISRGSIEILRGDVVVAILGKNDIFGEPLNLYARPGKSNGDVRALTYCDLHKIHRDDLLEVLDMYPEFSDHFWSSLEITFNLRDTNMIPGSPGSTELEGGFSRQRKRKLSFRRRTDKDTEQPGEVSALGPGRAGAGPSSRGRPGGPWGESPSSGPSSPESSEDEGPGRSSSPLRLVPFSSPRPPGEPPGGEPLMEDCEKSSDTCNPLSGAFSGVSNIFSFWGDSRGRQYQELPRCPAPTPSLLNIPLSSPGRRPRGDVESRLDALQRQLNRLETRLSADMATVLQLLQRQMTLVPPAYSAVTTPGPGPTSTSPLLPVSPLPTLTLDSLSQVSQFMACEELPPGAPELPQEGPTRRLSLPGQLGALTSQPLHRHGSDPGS
Take `CC(C)(C)OC(=O)NCCCC(CCCNC(=O)OC(C)(C)C)C(=O)O`: the activity increase over dofetilide control, less the hit threshold was -22%.

`CCOc1ccc(C(=O)NC(=S)N(Cc2ccccc2)Cc2ccccc2)cc1`: the activity increase over dofetilide control, less the hit threshold is 73% (active). For `Cc1cccc(OCC(=O)NC(=S)N2CCCc3ccccc32)c1` the value was -10%; for `Cc1cc(F)c(F)c(C(=O)N2CCOCC2)c1`, -17%. Turning to `O=C(NNc1c(F)c(F)cc(F)c1F)c1cc2ccccc2oc1=O`, the activity increase over dofetilide control, less the hit threshold is -20%. Consider `O=C(CCc1ccccc1)Nc1nccs1`, for which the activity increase over dofetilide control, less the hit threshold is -12%. As for `Cc1[nH]n(-c2ccc(F)cc2)c(=O)c1/C=N/c1sc2c(c1C#N)CCCC2`, the activity increase over dofetilide control, less the hit threshold was 41% (active). For the compound `CCc1cccc(C)c1NC(=O)C1=C(C(=O)O)CCCC1`, the activity increase over dofetilide control, less the hit threshold was -14%. With `CC[C@@H](C(=O)[C@@H](C)[C@@H](O)[C@H](C)CCc1ccc(C)c(O)c1C(=O)O)[C@H]1O[C@](CC)([C@H]2CC[C@](O)(CC)[C@H](C)O2)C[C@@H]1C` the figure was 93% (active); with `CCOC(=O)C1CCCCN1Cc1ccc(F)cc1` (stereo unspecified), -14%; with `COC(=O)c1ccc(NN=Nc2ccc(C)cc2)cc1`, -6%.

Regarding `O=C(c1ccccc1)c1nccn1-c1ccc(Cl)nn1`, the activity increase over dofetilide control, less the hit threshold was -11%. For `CCc1c(C)nc(SC)n(CC#N)c1=O` the value was -2%; for `O=C(O)c1ccc(S(=O)(=O)/N=C2\C=C(Nc3ccccc3F)C(=O)c3ccccc32)cc1`, 4% (active); for `CC(C)[C@H](NC(=O)OC(C)(C)C)C(=O)NCC1CCC(C(=O)N[C@@H](Cc2ccccc2)C(=O)O)CC1` (stereo partly specified), -5%. Turning to `O=C(N/N=C/c1ccccn1)c1sc2ccccc2c1Cl`, the activity increase over dofetilide control, less the hit threshold is -27%.

With `O=S(=O)(Nc1ccc(Cc2ccncc2)cc1)c1ccc(Cl)c(Cl)c1`, the activity increase over dofetilide control, less the hit threshold is -6%. Consider `CCOC(=O)c1cc2c(nc1NC(=S)NCc1ccccc1)CCCC2`, for which the activity increase over dofetilide control, less the hit threshold is -1%.

Take `COc1ccc(C(=O)CNc2ccccc2C#N)cc1`: the activity increase over dofetilide control, less the hit threshold is -11%. `Cc1ccc(C(=C2C3C=CC2C2C(=O)NC(=O)C32)c2ccc(C)cc2)cc1` (stereo unspecified): the activity increase over dofetilide control, less the hit threshold is -15%. With `COc1ccc(/C=N/NC(=O)c2ccncc2)cc1CN1CCCc2ccccc21` the figure was 3% (active); with `CC1=C(C#N)C(Nc2cc(C)ccn2)(C(F)(F)F)C(=O)N1` (stereo unspecified), -10%. With `Cc1ccc(NC(=O)CCc2nc3sc4c(c3c(=O)[nH]2)CCCC4)c(Br)c1` the figure was -17%; with `Cc1ccc(/C=C/C(=O)c2ccccc(=O)c2O)cc1C`, 8% (active); with `O=c1cc(O)c2sc(Nc3ccc(F)c(Cl)c3)nc2[nH]1`, -15%.

As for `O=C(NCc1ccccc1)C(=O)Nc1nc(C23CC4CC(CC(C4)C2)C3)cs1`, the activity increase over dofetilide control, less the hit threshold was 18% (active).

Regarding `O=C(COc1ccc(C(=O)c2ccccc2)cc1)Nc1cccnc1`, the activity increase over dofetilide control, less the hit threshold is 4% (active).

`O=C(NC(=S)Nc1nc(-c2ccccc2)cs1)c1cncc(Br)c1`: the activity increase over dofetilide control, less the hit threshold was 1% (active). With `O=C(c1cccs1)N1CCN(C23CC4CC(CC(C4)C2)C3)CC1` the figure was -21%; with `O=C1OC(/C=C/c2ccccc2)=NC/1=C/c1ccco1`, -15%; with `C=C(C)CNC(=S)NN=C1c2ccccc2-c2ccccc21`, 15% (active). For `O=C(CN1C(=O)S/C(=C\c2cccs2)C1=O)Nc1ccc(O)c(C(=O)O)c1` the value was -3%; for `CN(C)S(=O)(=O)c1cccc(C(=O)Nc2cccnc2)c1`, -6%; for `Cc1ccc(NC(=O)c2c([N+](=O)[O-])c(C(C)(C)C)nn2C)cc1`, -1%. For `O=C(NC(=S)Nc1cccc(Cl)c1N1CCOCC1)c1cccs1` the value was -5%. Regarding `COc1ccc(-n2c(SCC#N)nnc2-c2cccnc2)cc1`, the activity increase over dofetilide control, less the hit threshold is -26%.

On to `CC(C)C(=O)Nc1ccc2c(c1)Cc1cc(NC(=O)C(C)C)ccc1-2`, for which the activity increase over dofetilide control, less the hit threshold was -3%. Consider `CCN(Cc1ccc(OC)c(F)c1)C(=O)C1CCCO1` (stereo unspecified), for which the activity increase over dofetilide control, less the hit threshold is -3%. For `CC(C)(C)NS(=O)(=O)c1ccc(NC(=O)c2cc(-c3ccccc3)nc3ccccc23)cc1` the value was -11%.

For `Cc1ccc(NC(=O)CCC(=O)OCC(F)(F)C(F)F)cc1`, the activity increase over dofetilide control, less the hit threshold was -23%. For `O=C(CCn1c(=S)[nH]c2cc3c(cc2c1=O)OCO3)NCc1ccc(Cl)cc1` the value was -8%; for `CCOc1ccccc1CNC(=O)CNC(=O)c1cccs1`, -24%. In the case of `CC(C)Oc1cccc(C(=O)N2CCCC2)c1`, the activity increase over dofetilide control, less the hit threshold was -4%. With `CC1CCN(c2ccccc2NC(=S)NC(=O)c2ccco2)CC1` the figure was -6%; with `Cc1ccc(C(=O)CC(=O)c2cccc(F)c2)c(O)c1`, 1% (active). With `CCCC(=O)NC(=S)Nc1nc(-c2ccc(OC)cc2)cs1` the figure was -11%; with `O=C(CS(=O)(=O)Cc1ccccc1)Nc1ccc(Cl)cn1`, -11%; with `O=c1c(O)c(-c2cccs2)oc2ccccc12`, 62% (active). Turning to `O=C(NC(=S)N1CCCc2ccccc21)c1ccc([N+](=O)[O-])cc1`, the activity increase over dofetilide control, less the hit threshold was 11% (active). For `Cc1cc(Br)c(NC(=O)COC(=O)C2CC2C)c(Br)c1` (stereo unspecified), the activity increase over dofetilide control, less the hit threshold is -11%. For the compound `Cc1cc(=O)oc2cc(OC(C(=O)O)c3ccccc3)ccc12` (stereo unspecified), the activity increase over dofetilide control, less the hit threshold was -19%.
